Laboratory results: the supplement of paper PMC10849652
About 8,800 targets were measured; listed, in parts, are those with a hit and a random draw of the rest. About 0.5% of all pairs of compound and target were hits.

Legend:
Test in all cases: log2 fold change, soluble protein after heating vs DMSO (PISA); higher = thermal stabilisation; K562 lysate, 10 uM; active = over 0.2 and 3.5 SD of the protein, either way, in both replicates (recomputed)
[1] = compound: C1=CC=C(C=C1)[C@H](COC2=CC3=C(C=C2)NC(=O)N3)NC(=O)C4=CC=CN(C4=O)CC5=CC(=C(C=C5)F)F
Procedure, shortened: (§1)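 The values are log-two fold changes in thermal stability compared with solvent controls and come from duplicates. They were obtained by TMTpro 16plex LC-MS/MS, with channel sums equalised, on the supernatant after 21,000xg for 90 min. That supernatant came from crude K562 extract at 1 mg/mL protein treated with 10 μM compound for 30 min, heated for 3 min across 48°C-58°C, pooled and brought to 0.5% NP-40 at 4°C.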

[2] = compound: CC1=C(SC2=C1C(=N[C@H](C3=NN=C(N32)C)CC(=O)N)C4=CC=C(C=C4)Cl)C
Procedure, shortened: as §1

[3] = compound: CC1=C2C(=CC=C1)N=C(N(C2=O)C3=CC=CC=C3C)CN4C=NC5=C(N=CN=C54)N
Procedure, shortened: as §1

[4] = compound: Cc1sc2c(c1C)C(c1ccc(Cl)cc1)=N[C@@H](CC(=O)OC(C)(C)C)c1nnc(C)n1-2
Procedure, shortened: as §1

[5] = compound: c1ccc([C@@H]2C[C@H]2NC2CCNCC2)cc1
Procedure, shortened: as §1

Measured: log2 fold change

LYSMD3 (UniProt Q7Z3D4)
UniProt Q7Z3D4, sequence (Q7Z3D4 whole entry, looked up): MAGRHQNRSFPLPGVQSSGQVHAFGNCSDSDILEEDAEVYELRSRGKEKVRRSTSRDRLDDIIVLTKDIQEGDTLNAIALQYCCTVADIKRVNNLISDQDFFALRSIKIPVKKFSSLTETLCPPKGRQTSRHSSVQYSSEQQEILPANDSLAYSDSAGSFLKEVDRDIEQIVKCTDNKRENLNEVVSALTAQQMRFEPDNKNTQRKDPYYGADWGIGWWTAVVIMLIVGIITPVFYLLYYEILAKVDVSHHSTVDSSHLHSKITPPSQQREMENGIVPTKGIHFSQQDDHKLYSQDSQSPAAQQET
inactive: [1] 0.031 | [2] 0.063 | [3] 0.062 | [4] -0.096 | [5] -0.084

MED14 (UniProt O60244)
UniProt O60244, sequence (O60244 whole entry, looked up): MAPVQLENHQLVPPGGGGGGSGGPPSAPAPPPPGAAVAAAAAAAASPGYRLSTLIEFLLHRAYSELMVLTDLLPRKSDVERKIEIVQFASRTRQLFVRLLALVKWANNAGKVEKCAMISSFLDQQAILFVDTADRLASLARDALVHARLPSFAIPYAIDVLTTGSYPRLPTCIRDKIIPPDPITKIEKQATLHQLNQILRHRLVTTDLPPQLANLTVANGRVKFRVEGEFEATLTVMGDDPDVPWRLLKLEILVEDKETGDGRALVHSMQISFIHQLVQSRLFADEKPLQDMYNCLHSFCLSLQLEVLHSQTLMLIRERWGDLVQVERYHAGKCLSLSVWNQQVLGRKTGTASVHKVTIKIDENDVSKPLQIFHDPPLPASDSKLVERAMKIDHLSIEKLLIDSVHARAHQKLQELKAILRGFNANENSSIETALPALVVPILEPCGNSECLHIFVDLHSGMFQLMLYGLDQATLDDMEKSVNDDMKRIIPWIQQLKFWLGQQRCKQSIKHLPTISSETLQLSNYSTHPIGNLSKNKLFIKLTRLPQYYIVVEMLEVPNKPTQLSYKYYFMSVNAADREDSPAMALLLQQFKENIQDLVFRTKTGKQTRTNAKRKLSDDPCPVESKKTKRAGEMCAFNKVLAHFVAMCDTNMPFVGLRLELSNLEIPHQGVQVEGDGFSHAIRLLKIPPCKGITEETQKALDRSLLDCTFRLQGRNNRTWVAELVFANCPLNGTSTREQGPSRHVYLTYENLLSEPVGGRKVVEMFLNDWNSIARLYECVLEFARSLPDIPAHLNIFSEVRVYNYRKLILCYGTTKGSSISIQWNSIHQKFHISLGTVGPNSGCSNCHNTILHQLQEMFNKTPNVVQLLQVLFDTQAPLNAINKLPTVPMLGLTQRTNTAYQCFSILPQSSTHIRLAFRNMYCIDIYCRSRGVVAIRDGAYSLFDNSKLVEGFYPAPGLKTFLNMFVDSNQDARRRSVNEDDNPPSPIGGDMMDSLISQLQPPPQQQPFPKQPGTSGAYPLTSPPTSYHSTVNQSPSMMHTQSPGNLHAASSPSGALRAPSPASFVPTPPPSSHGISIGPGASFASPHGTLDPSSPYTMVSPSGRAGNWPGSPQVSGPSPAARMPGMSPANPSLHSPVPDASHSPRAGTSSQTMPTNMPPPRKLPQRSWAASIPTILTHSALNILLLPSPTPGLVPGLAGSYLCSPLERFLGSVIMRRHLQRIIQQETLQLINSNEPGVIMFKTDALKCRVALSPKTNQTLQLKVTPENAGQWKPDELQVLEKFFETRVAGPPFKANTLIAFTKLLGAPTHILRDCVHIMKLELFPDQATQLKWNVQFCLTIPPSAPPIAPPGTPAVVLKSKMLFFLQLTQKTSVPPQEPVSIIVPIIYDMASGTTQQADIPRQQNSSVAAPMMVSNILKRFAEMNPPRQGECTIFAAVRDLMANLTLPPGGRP
inactive: [1] -0.037 | [2] 0.035 | [3] 0.034 | [4] -0.029 | [5] 0

LSS (UniProt P48449)
UniProt P48449, sequence (P48449 whole entry, looked up): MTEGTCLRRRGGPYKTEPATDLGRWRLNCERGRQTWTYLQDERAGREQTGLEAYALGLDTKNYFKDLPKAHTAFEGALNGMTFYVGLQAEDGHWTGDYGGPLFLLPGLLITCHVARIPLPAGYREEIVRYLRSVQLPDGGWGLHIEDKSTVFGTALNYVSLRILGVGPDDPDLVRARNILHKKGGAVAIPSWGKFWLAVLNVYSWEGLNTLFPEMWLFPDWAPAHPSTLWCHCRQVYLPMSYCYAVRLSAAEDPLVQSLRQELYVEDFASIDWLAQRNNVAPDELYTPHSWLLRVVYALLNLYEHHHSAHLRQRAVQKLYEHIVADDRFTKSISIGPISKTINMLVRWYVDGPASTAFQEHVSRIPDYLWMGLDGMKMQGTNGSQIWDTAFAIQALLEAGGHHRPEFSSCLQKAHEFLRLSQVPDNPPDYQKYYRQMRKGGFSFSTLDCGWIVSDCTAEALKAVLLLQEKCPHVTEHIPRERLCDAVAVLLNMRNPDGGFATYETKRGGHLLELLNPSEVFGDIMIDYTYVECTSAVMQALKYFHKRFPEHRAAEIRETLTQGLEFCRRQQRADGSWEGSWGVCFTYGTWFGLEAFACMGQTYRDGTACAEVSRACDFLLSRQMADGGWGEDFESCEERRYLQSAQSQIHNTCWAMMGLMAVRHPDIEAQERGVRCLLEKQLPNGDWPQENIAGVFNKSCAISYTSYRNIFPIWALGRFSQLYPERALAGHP
inactive: [1] 0.016 | [2] -0.083 | [3] 0.014 | [4] -0.012 | [5] -0.007

MBLAC2 (UniProt Q68D91)
UniProt Q68D91, sequence (Q68D91 whole entry, looked up): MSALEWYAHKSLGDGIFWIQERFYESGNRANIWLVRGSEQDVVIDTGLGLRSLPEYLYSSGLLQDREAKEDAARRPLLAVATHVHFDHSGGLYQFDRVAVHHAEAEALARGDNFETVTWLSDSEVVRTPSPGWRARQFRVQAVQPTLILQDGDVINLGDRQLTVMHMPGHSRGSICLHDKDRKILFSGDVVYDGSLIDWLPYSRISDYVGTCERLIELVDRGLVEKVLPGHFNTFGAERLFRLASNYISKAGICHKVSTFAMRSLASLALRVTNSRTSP
inactive: [1] -0.011 | [2] -0.005 | [3] 0.001 | [4] 0.013 | [5] -0.033

LAMP1 (UniProt P11279)
UniProt P11279, sequence (P11279 whole entry, looked up): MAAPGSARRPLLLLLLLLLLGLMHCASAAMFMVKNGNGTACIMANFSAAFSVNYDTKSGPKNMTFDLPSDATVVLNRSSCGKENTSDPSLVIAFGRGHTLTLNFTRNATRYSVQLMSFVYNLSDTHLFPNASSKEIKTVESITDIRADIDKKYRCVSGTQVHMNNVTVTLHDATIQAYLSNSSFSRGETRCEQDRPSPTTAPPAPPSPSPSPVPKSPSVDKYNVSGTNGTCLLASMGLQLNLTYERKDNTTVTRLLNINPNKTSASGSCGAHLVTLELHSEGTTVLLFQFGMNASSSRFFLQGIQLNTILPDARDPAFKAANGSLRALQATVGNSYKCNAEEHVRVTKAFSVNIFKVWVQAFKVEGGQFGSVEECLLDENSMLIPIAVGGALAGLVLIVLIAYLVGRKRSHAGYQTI
inactive: [1] -0.006 | [2] 0.008 | [3] 0.017 | [4] -0.125 | [5] -0.299

MAT2B (UniProt Q9NZL9)
UniProt Q9NZL9, sequence (Q9NZL9 whole entry, looked up): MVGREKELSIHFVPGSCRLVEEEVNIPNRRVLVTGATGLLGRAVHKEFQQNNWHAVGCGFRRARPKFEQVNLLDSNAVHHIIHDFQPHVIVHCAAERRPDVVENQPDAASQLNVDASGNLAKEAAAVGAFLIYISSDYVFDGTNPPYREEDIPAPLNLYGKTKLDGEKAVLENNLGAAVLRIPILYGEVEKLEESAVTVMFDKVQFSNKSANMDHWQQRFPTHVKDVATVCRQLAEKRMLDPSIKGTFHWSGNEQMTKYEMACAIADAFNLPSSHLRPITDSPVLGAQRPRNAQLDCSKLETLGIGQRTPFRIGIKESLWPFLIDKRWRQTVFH
inactive: [1] -0.008 | [2] 0.014 | [3] -0.044 | [4] -0.003 | [5] -0.002

MPI (UniProt P34949)
UniProt P34949, sequence (P34949 whole entry, looked up): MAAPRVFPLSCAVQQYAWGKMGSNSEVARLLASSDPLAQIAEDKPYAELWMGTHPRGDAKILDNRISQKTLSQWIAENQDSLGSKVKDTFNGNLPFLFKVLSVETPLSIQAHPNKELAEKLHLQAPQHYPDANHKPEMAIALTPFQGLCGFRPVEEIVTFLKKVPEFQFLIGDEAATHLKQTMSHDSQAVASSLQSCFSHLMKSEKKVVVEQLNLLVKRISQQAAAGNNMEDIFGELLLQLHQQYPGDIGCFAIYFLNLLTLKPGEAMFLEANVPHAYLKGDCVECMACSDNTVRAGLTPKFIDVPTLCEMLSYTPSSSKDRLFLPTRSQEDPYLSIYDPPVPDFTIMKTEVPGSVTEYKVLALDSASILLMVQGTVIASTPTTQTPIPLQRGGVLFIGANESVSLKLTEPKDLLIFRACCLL
inactive: [1] 0.023 | [2] -0.014 | [3] 0.033 | [4] -0.023 | [5] 0.083

MOCS1 isoform 8 (UniProt Q9NZB8)
inactive: [1] -0.061 | [2] -0.044 | [3] 0.058 | [4] -0.017 | [5] 0.067

MLXIP (UniProt Q9HAP2)
UniProt Q9HAP2, sequence (Q9HAP2 whole entry, looked up): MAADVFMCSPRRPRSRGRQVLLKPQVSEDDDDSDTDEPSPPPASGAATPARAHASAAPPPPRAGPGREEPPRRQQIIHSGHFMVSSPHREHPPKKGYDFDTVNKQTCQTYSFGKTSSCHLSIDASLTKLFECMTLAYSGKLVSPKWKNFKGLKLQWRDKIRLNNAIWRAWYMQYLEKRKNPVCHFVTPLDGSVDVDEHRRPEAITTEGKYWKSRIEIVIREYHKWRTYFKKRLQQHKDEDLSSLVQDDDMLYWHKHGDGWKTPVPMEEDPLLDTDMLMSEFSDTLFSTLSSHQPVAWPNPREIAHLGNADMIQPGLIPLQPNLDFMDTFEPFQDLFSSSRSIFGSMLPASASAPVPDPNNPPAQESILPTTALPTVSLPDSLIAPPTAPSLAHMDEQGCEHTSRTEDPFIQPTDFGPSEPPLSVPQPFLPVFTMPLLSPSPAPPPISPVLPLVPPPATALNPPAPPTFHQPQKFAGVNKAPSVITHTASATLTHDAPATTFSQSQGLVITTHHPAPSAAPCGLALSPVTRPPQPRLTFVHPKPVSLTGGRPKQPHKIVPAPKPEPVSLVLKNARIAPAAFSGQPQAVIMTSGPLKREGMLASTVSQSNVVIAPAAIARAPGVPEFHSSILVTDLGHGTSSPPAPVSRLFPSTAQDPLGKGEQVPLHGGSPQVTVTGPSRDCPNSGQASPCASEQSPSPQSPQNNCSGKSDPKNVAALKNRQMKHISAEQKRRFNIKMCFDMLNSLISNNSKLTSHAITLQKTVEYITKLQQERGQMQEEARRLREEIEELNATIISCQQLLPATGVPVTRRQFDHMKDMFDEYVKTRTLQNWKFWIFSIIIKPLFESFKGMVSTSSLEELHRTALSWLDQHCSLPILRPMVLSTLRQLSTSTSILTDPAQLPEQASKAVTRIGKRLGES
inactive: [1] -0.063 | [2] 0.005 | [3] 0.018 | [4] 0.031 | [5] -0.025
